From PubChem BioAssay (Tox21) come the findings set out here.

Each structure is given as a SMILES string. Inconclusive results are not listed. A call without a number means that no potency is given here. Active and inactive are the calls of the source. Calls come from the whole dose curve.

In one assay the target is 5-hydroxytryptamine receptor 2A (Homo sapiens) (UniProt P28223). Briefly: 5-hydroxytryptamine receptor 2A (HTR2A) small molecule antagonists, cell-based qHTS assay (AID 1963586). Note: nearly all actives have a fitted effect of over 45% in size. Note: potency is the fitted concentration of half-maximal effect. To be noted: HTR2A-CHO cells, DOI-induced calcium flux, fluorescence; series mostly up to 61.5 µM. A digest of the protocol: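 CHO cells stably expressing human HTR2A were plated for 18 h at 37 C, then loaded with calcium dye for 1 h. Compounds were preincubated 5 min at room temperature before DOI (4 nM solution) was added. Kinetic fluorescence was read for 3 min.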
5-hydroxytryptamine receptor 2A (Homo sapiens), sequence (P28223 whole entry, looked up): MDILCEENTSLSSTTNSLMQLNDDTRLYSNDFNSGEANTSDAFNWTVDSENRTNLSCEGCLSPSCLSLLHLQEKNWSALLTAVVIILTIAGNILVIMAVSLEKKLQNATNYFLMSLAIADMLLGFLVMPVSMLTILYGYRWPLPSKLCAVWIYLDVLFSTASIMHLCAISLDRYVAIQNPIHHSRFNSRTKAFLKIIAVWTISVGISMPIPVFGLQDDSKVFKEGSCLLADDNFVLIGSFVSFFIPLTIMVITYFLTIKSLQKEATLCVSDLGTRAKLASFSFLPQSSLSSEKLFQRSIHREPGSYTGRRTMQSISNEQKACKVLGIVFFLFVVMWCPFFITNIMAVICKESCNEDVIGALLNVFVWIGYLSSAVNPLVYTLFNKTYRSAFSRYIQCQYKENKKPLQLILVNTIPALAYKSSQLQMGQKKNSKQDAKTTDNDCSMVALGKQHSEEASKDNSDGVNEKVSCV
Background: qHTS replaces the single test concentration by a dilution series.
Regarding `CCCCCCCCP(=O)(O)O`, the Potency entry is “inactive”.
For the compound `C[C@]12Cc3nonc3C[C@@H]1CC[C@@H]1[C@@H]2CC[C@@]2(C)[C@H]1CC[C@]2(C)O`, the Potency entry was “inactive”.
On the same count and under the same terms, then `O=C(Cl)c1ccc(Cl)cc1`, with “inactive”; and `BrCCCCBr`, with “inactive”.
As to `O=c1[nH]oc2c1CCNC2`, the Potency entry was “inactive”.
On to `O=S1(=O)OC(c2cc(Br)c(O)c(Br)c2)(c2cc(Br)c(O)c(Br)c2)c2ccccc21`, for which the Potency entry is “inactive”.
On the same count and under the same terms, then `[Cl][Sn]([Cl])([Cl])[Cl]`, with “inactive”; and `O=C(CCCN1CCC(n2c(=O)[nH]c3ccccc32)CC1)c1ccc(F)cc1`, with 1830 nM (active); and `CCOC(=O)CC(=O)CCl`, with “inactive”.
Take `CC1=C2C[C@H]3[C@@H](CC=C4C[C@@H](O)CC[C@@]43C)[C@@H]2CC[C@]12O[C@@H]1C[C@H](C)CN[C@H]1[C@H]2C`: the Potency entry is “inactive”.
For `CC(C)[C@H](C(=O)OC(C#N)c1cccc(Oc2ccccc2)c1)c1ccc(OC(F)F)cc1` (some centres not stated), the Potency entry is “inactive”.

The target is the same in a further assay. Put plainly: 5-hydroxytryptamine receptor 2A (HTR2A) small molecule agonists, cell-based qHTS assay (AID 1963587). Note: nearly all actives have a fitted effect of over 30% in size. Note: potency is the fitted concentration of half-maximal effect. To be noted: HTR2A-CHO cells, calcium flux fluorescence, agonist mode; series mostly up to 76.8 µM. In a few lines: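 HTR2A-CHO cells, plated 18 h at 37 C/5% CO2, dye-loaded 1 h at 37 C; compounds in DMSO added by pin tool (agonist mode). Intracellular calcium flux read as kinetic fluorescence on FDSS over 2 min at 1 s intervals.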
As to `CCCCCCCCP(=O)(O)O`, the Potency result was “inactive”.
Turning to `c1ccc2c(c1)CCNC2`, the Potency result is “inactive”.
`Nc1cc(Cl)ccc1Cl`: the Potency result was “inactive”.
In the case of `N#Cc1c(Cl)cccc1Cl`, the Potency entry is “inactive”.
Regarding `CC(Cc1ccccc1)N(C)Cc1ccco1` (configuration not stated), the Potency entry was “inactive”.
Take `O=C(Cc1ccccc1)OCCc1ccccc1`: the Potency entry is “inactive”.
On the same count and under the same terms, under `O=C(Cl)c1ccc(Cl)cc1` stands “inactive”.
In the case of `ClCCCN1CCN(c2cccc(Cl)c2)CC1`, the Potency result is “inactive”.
Same read-out and setting: under `ClC(Cl)=C(Cl)Cl` stands “inactive”; under `CC#Cc1cc(C)nc(Nc2ccccc2)n1`, “inactive”.
On the same count and under the same terms, under `O=c1[nH]oc2c1CCNC2` stands “inactive”; under `O=C1OC(CCN2CCCCC2)OC1(c1ccccc1)c1ccccc1` (configuration not stated), “inactive”; under `O=S1(=O)OC(c2cc(Br)c(O)c(Br)c2)(c2cc(Br)c(O)c(Br)c2)c2ccccc21`, “inactive”.
In the case of `[Cl][Sn]([Cl])([Cl])[Cl]`, the Potency result is “inactive”.
Same read-out and setting: then `O=[N+]([O-])c1ccc(CCl)cc1`, with “inactive”.
With `COc1cc(CC#N)cc(OC)c1OC`, the Potency entry was “inactive”.
Take `CC(C)NCC(O)c1ccc([N+](=O)[O-])cc1` (configuration not stated): the Potency result is “inactive”.
For the compound `CCOC(=O)CC(=O)CCl`, the Potency result was “inactive”.
The same measure, in the same setting: then `CNC(C)Cc1ccccc1OC` (configuration not stated), with 848 nM (active).
Still for that read-out and setting: then `CCN(CC)CCOC(=O)C(C)(c1ccccc1)c1ccccc1`, with “inactive”.
On to `ClCc1cccc(Cl)c1`, for which the Potency result was “inactive”.
Take `CC(C)[C@H](C(=O)OC(C#N)c1cccc(Oc2ccccc2)c1)c1ccc(OC(F)F)cc1` (some centres not stated): the Potency entry was “inactive”.

For the next assay, the target named is Muscarinic acetylcholine receptor M1 (Homo sapiens) (UniProt P11229). Briefly: Cholinergic receptor muscarinic 1 (CHRM1) small molecule antagonists, cell-based qHTS assay (AID 1963588). Note: nearly all actives have a fitted effect of over 40% in size. Note: potency is the fitted concentration of half-maximal effect. As to conditions: CHRM1-CHO antagonist mode, calcium flux fluorescence; series mostly up to 61.5 µM. In a few lines: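 Compounds were tested at 15 concentrations in three independent runs. Dye-loaded CHRM1-CHO cells were exposed 5 min at room temperature before stimulation by acetylcholine added at 50nM. Intracellular calcium was read kinetically on FDSS for 3 min.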
Muscarinic acetylcholine receptor M1 (Homo sapiens), sequence (P11229 whole entry, looked up): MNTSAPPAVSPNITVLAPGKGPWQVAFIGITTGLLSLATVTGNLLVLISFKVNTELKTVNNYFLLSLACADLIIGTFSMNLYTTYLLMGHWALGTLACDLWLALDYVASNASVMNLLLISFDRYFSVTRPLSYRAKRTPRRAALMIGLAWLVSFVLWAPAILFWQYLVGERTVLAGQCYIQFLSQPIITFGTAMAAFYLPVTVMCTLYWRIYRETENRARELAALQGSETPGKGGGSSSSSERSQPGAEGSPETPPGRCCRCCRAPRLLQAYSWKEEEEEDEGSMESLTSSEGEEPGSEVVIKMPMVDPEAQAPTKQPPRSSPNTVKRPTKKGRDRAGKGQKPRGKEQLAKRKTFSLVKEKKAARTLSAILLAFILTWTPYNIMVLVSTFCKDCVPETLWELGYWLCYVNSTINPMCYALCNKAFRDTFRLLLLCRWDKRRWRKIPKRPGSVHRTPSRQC
In the case of `CCCCCCCCP(=O)(O)O`, the Potency result was “inactive”.
Take `c1ccc2c(c1)CCNC2`: the Potency entry was “inactive”.
Consider `C[C@]12Cc3nonc3C[C@@H]1CC[C@@H]1[C@@H]2CC[C@@]2(C)[C@H]1CC[C@]2(C)O`, for which the Potency entry was “inactive”.
As for `Nc1cc(Cl)ccc1Cl`, the Potency result was “inactive”.
For the compound `Clc1cccc(N2CCNCC2)c1`, the Potency result is “inactive”.
For the compound `CC(Cc1ccccc1)N(C)Cc1ccco1` (configuration not stated), the Potency entry was “inactive”.
The same measure, in the same setting: then `O=C(Cl)c1ccc(Cl)cc1`, with “inactive”.
Turning to `ClCCCN1CCN(c2cccc(Cl)c2)CC1`, the Potency result is “inactive”.
Turning to `ClC(Cl)=C(Cl)Cl`, the Potency entry was “inactive”.
For the compound `CC#Cc1cc(C)nc(Nc2ccccc2)n1`, the Potency result is “inactive”.
With `BrCCCCBr`, the Potency result is “inactive”.
The same measure, in the same setting: then `O=c1[nH]oc2c1CCNC2`, with “inactive”; and `N[C@@H](Cc1ccc(Oc2cc(I)c(O)c(I)c2)c(I)c1)C(=O)O`, with “inactive”.
With `O=S1(=O)OC(c2cc(Br)c(O)c(Br)c2)(c2cc(Br)c(O)c(Br)c2)c2ccccc21`, the Potency entry was “inactive”.
For the compound `[Cl][Sn]([Cl])([Cl])[Cl]`, the Potency entry is “inactive”.
Regarding `O=C(CCCN1CCC(n2c(=O)[nH]c3ccccc32)CC1)c1ccc(F)cc1`, the Potency is 2050 nM (active).
In the case of `COc1cc(CC#N)cc(OC)c1OC`, the Potency entry was “inactive”.
Same read-out and setting: under `CC(C)NCC(O)c1ccc([N+](=O)[O-])cc1` (configuration not stated) stands “inactive”.
As to `CCOC(=O)CC(=O)CCl`, the Potency entry was “inactive”.
Turning to `CNC(C)Cc1ccccc1OC` (configuration not stated), the Potency result is “inactive”.
Turning to `CCN(CC)CCOC(=O)C(C)(c1ccccc1)c1ccccc1`, the Potency is 13 nM (active).
On the same count and under the same terms, under `ClCc1cccc(Cl)c1` stands “inactive”; under `CC(C)[C@H](C(=O)OC(C#N)c1cccc(Oc2ccccc2)c1)c1ccc(OC(F)F)cc1` (some centres not stated), “inactive”.

For another assay the target is unchanged. Briefly: Cholinergic receptor muscarinic 1 (CHRM1) small molecule agonists, cell-based qHTS assay (AID 1963589). Note: nearly all actives have a fitted effect of over 35% in size. As to conditions: CHRM1-CHO cells, agonist mode, calcium flux fluorescence; series mostly up to 76.8 µM. A digest of the protocol: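 Homogeneous fluorescence calcium flux, agonist mode. Human M1-expressing CHO cells; compound dosed at 15 concentrations, three independent runs; signal sampled every 1 sec.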
With `CCCCCCCCP(=O)(O)O`, the Potency result is “inactive”.
For `c1ccc2c(c1)CCNC2`, the Potency result was “inactive”.
For the compound `C[C@]12Cc3nonc3C[C@@H]1CC[C@@H]1[C@@H]2CC[C@@]2(C)[C@H]1CC[C@]2(C)O`, the Potency result was “inactive”.
Consider `Nc1cc(Cl)ccc1Cl`, for which the Potency result is “inactive”.
As for `Clc1cccc(N2CCNCC2)c1`, the Potency entry is “inactive”.
In the case of `N#Cc1c(Cl)cccc1Cl`, the Potency entry was “inactive”.
The same measure, in the same setting: then `CC(Cc1ccccc1)N(C)Cc1ccco1` (configuration not stated), with “inactive”; and `CC1NCCOC1c1ccccc1` (configuration not stated), with “inactive”; and `O=C(Cc1ccccc1)OCCc1ccccc1`, with “inactive”.
As to `O=C(Cl)c1ccc(Cl)cc1`, the Potency result is “inactive”.
With `ClCCCN1CCN(c2cccc(Cl)c2)CC1`, the Potency entry is “inactive”.
On the same count and under the same terms, under `ClC(Cl)=C(Cl)Cl` stands “inactive”; under `CCCN1CCC[C@@H]2Cc3[nH]ncc3C[C@H]21`, “inactive”.
On to `CC#Cc1cc(C)nc(Nc2ccccc2)n1`, for which the Potency entry is “inactive”.
Consider `BrCCCCBr`, for which the Potency result is “inactive”.
In the case of `O=c1[nH]oc2c1CCNC2`, the Potency entry is “inactive”.
In the case of `O=C1OC(CCN2CCCCC2)OC1(c1ccccc1)c1ccccc1` (configuration not stated), the Potency result is “inactive”.
Same read-out and setting: under `N[C@@H](Cc1ccc(Oc2cc(I)c(O)c(I)c2)c(I)c1)C(=O)O` stands “inactive”.
On to `O=S1(=O)OC(c2cc(Br)c(O)c(Br)c2)(c2cc(Br)c(O)c(Br)c2)c2ccccc21`, for which the Potency entry was “inactive”.
As for `[Cl][Sn]([Cl])([Cl])[Cl]`, the Potency entry is “inactive”.
As to `O=[N+]([O-])c1ccc(CCl)cc1`, the Potency entry is “inactive”.
`O=C(CCCN1CCC(n2c(=O)[nH]c3ccccc32)CC1)c1ccc(F)cc1`: the Potency entry is “inactive”.
The same measure, in the same setting: under `COc1cc(CC#N)cc(OC)c1OC` stands “inactive”; under `CC(C)NCC(O)c1ccc([N+](=O)[O-])cc1` (configuration not stated), “inactive”; under `CC(C(O)c1ccccc1)N(C)C/C=C/c1ccccc1` (configuration not stated), “inactive”.
For `CCOC(=O)CC(=O)CCl`, the Potency entry was “inactive”.
Consider `CNC(C)Cc1ccccc1OC` (configuration not stated), for which the Potency result is “inactive”.
Take `CCN(CC)CCOC(=O)C(C)(c1ccccc1)c1ccccc1`: the Potency entry is “inactive”.
For the compound `ClCc1cccc(Cl)c1`, the Potency entry is “inactive”.
For `CC1=C2C[C@H]3[C@@H](CC=C4C[C@@H](O)CC[C@@]43C)[C@@H]2CC[C@]12O[C@@H]1C[C@H](C)CN[C@H]1[C@H]2C`, the Potency result is “inactive”.
Same read-out and setting: then `CC(C)[C@H](C(=O)OC(C#N)c1cccc(Oc2ccccc2)c1)c1ccc(OC(F)F)cc1` (some centres not stated), with “inactive”.
